Assay [1] in a line: NCI Yeast Anticancer Drug Screen. Data for the rad50 strain (AID 155).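 Also: 0% = growth of vehicle-only cultures of the same strain.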 The settings on record: S. cerevisiae rad50 strain growth inhibition, stronger effect = higher value. In short, it runs like this: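 A DNA repair-deficient yeast mutant serves as the test organism; compound-induced growth inhibition is calculated against vehicle-treated cells.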
Assay [2] is described as follows: NCI Yeast Anticancer Drug Screen. Data for the mec2-1 strain (AID 157). The settings on record: S. cerevisiae mec2-1 strain, stronger effect = higher value. In short, it runs like this: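 Mutant yeast (mec2-1) grown with compound; growth inhibition relative to vehicle control reported.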
Assay [3] in a line: NCI Yeast Anticancer Drug Screen. Data for the sgs1 mgt1 strain (AID 161).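 Also: 0% = growth of cultures given vehicle only.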 The settings on record: S. cerevisiae sgs1 mgt1 strain, stronger effect = higher value. The procedure, abridged:
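Yeast cells carrying a defined DNA-repair defect were exposed to test compounds. Growth inhibition was measured relative to vehicle-treated controls.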

The nature of assay [4]: NCI Yeast Anticancer Drug Screen. Data for the cln2 rad14 strain (AID 165).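 Also: 0% = growth equal to vehicle treated cultures.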 The settings on record: S. cerevisiae cln2 rad14 strain, stronger effect = higher value. The procedure, abridged: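 Readout is yeast growth inhibition versus vehicle-treated controls, using a strain with cln2 and rad14 alterations exposed to compound.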
The nature of assay [5]: NCI Yeast Anticancer Drug Screen. Data for the bub3 strain (AID 167). The settings on record: S. cerevisiae bub3 mutant strain, stronger effect = higher value. In short, it runs like this: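 Inhibition values come from growth of compound-treated mutant yeast normalised to vehicle-treated controls.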
A short description of assay [6]: NCI Yeast Anticancer Drug Screen. Data for the mlh1 rad18 strain (AID 175). The settings on record: S. cerevisiae mlh1 rad18 strain growth inhibition, stronger effect = higher value. In short, it runs like this: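 Genetically defined yeast (DNA repair-deficient) exposed to compounds; growth inhibition determined relative to vehicle.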
[7] abbreviates: at 5.0 µM (retest, dose inferred, filed as 0.5).
[8] abbreviates: at 50.0 µM (retest, dose inferred, filed as 5.0).

About 79,000 compounds went through this panel and 15% of them were active in at least one assay; those are over-represented in the sample as a whole. A number with no mark means an inactive call. Activity calls are given as the source filed them. Rule as the data show it: active = growth inhibition above about 70%; inactive = the rest.

As to `CC(C)SCC1CO1` (stereo not given), the growth inhibition in assay [1] (setting [7]) is -1%; in assay [1] (setting [8]), 1%; in assay [1] (at 50.0 µM), -19.6%; in assay [2] (setting [7]), -1%; in assay [2] (setting [8]), -4%; in assay [2] (at 50.0 µM) it was 3.9%. In addition, the growth inhibition in assay [3] (setting [7]) was -1%; in assay [3] (setting [8]), 1%; in assay [3] (at 50.0 µM), 18.1%; in assay [4] (setting [7]) it was 2%; in assay [4] (setting [8]), -11%; in assay [4] (at 50.0 µM), 47.5%. In addition, the growth inhibition in assay [5] (setting [7]) is 0%; in assay [5] (setting [8]), -9%; in assay [5] (at 50.0 µM), -6.55%; in assay [6] (setting [7]), -1%; in assay [6] (setting [8]), -5%; in assay [6] (at 50.0 µM), -3.5%.

Consider `Cc1ccc2c(ccc(CC(=S)[S-])[n+]2C)c1`, for which the growth inhibition in assay [1] (setting [7]) is 10%; in assay [1] (setting [8]), 41%; in assay [1] (at 50.0 µM), 58.2%; in assay [2] (setting [7]) it was 11%; in assay [2] (setting [8]) it was 21%; in assay [2] (at 50.0 µM), 51.6%. The growth inhibition in assay [3] (setting [7]) is 11%; in assay [3] (setting [8]), 46%; in assay [3] (at 50.0 µM), 66.3%; in assay [4] (setting [7]) it was 10%; in assay [4] (setting [8]) it was 37%; in assay [4] (at 50.0 µM), 47.3%. The growth inhibition was 3% in assay [5] (setting [7]); 38% in assay [5] (setting [8]); 61.5% in assay [5] (at 50.0 µM); 4% in assay [6] (setting [7]); 41% in assay [6] (setting [8]); 90.2% (active) in assay [6] (at 50.0 µM).

Consider `O=C1C(=O)N(C(=O)c2ccc(Cl)c(Cl)c2)c2ccc(Cl)cc21`, for which the growth inhibition in assay [1] (setting [7]) is -6%; in assay [1] (setting [8]) it was -4%; in assay [1] (at 50.0 µM), 13.6%; in assay [2] (setting [7]) it was -9%; in assay [2] (setting [8]), 2%; in assay [2] (at 50.0 µM), 24.4%. Besides, the growth inhibition in assay [3] (setting [7]) was -7%; in assay [3] (setting [8]), 6%; in assay [3] (at 50.0 µM), 35.2%; in assay [4] (setting [7]), -9%; in assay [4] (setting [8]) it was -20%; in assay [4] (at 50.0 µM) it was 10.8%. Further, the growth inhibition is -6% in assay [5] (setting [7]); 56% in assay [5] (setting [8]); 91.6% (active) in assay [5] (at 50.0 µM); -8% in assay [6] (setting [7]); 12% in assay [6] (setting [8]); 64% in assay [6] (at 50.0 µM).

On to `COc1cc2c(cc1O)C1Cc3ccc(OC)c(O)c3C(C2)N1C` (stereo not given), for which the growth inhibition in assay [1] (setting [7]) was 22%; in assay [1] (setting [8]), 21%; in assay [1] (at 50.0 µM), 66.3%; in assay [2] (setting [7]), 22%; in assay [2] (setting [8]), 10%; in assay [2] (at 50.0 µM), -3.45%. Besides, the growth inhibition is 16% in assay [3] (setting [7]); 13% in assay [3] (setting [8]); -4.65% in assay [3] (at 50.0 µM); 22% in assay [4] (setting [7]); 19% in assay [4] (setting [8]); -5.45% in assay [4] (at 50.0 µM). The growth inhibition in assay [5] (setting [7]) was 16%; in assay [5] (setting [8]), 24%; in assay [5] (at 50.0 µM), -5.65%; in assay [6] (setting [7]), 23%; in assay [6] (setting [8]), 20%; in assay [6] (at 50.0 µM) it was -68%.

In the case of `CCCCCC(CO)C(O)(C(F)(F)F)C(F)(F)F` (stereo not given), the growth inhibition was -23% in assay [1] (setting [7]); -5% in assay [1] (setting [8]); 44.8% in assay [1] (at 50.0 µM); -26% in assay [2] (setting [7]); 7% in assay [2] (setting [8]); 33.9% in assay [2] (at 50.0 µM). The growth inhibition is 1% in assay [3] (setting [7]); 9% in assay [3] (setting [8]); 65.4% in assay [3] (at 50.0 µM); 3% in assay [4] (setting [7]); 15% in assay [4] (setting [8]); 47.4% in assay [4] (at 50.0 µM). Moreover, the growth inhibition in assay [5] (setting [7]) is 0%; in assay [5] (setting [8]), 11%; in assay [5] (at 50.0 µM), -30.4%; in assay [6] (setting [7]), -26%; in assay [6] (setting [8]), -1%; in assay [6] (at 50.0 µM), 49.1%.

With `O=C(Nc1ccc(S(=O)(=O)NC2CCCCC2)cc1)OC1CCCCC1`, the growth inhibition is 14% in assay [1] (setting [7]); 95% (active) in assay [1] (setting [8]); 92.9% (active) in assay [1] (at 50.0 µM); 30% in assay [2] (setting [7]); 98% (active) in assay [2] (setting [8]); 93.4% (active) in assay [2] (at 50.0 µM). Moreover, the growth inhibition in assay [3] (setting [7]) is 66%; in assay [3] (setting [8]), 92% (active); in assay [3] (at 50.0 µM), 94.3% (active); in assay [4] (setting [7]) it was -10%; in assay [4] (setting [8]) it was 93% (active); in assay [4] (at 50.0 µM), 93.7% (active). Further, the growth inhibition in assay [5] (setting [7]) is 10%; in assay [5] (setting [8]), 95% (active); in assay [5] (at 50.0 µM), 92.3% (active); in assay [6] (setting [7]), 11%; in assay [6] (setting [8]), 95% (active); in assay [6] (at 50.0 µM) it was 94% (active).

As for `O=C(C[n+]1ccc2ccccc2c1)c1ccc(-c2ccccc2)cc1`, the growth inhibition in assay [1] (setting [7]) was -5%; in assay [1] (setting [8]) it was 97% (active); in assay [1] (at 50.0 µM), 98.2% (active); in assay [2] (setting [7]) it was -2%; in assay [2] (setting [8]), 98% (active); in assay [2] (at 50.0 µM), 97.8% (active). Also, the growth inhibition in assay [3] (setting [7]) is -3%; in assay [3] (setting [8]), 97% (active); in assay [3] (at 50.0 µM), 98% (active); in assay [4] (setting [7]) it was -4%; in assay [4] (setting [8]), 96% (active); in assay [4] (at 50.0 µM), 96.8% (active). Moreover, the growth inhibition in assay [5] (setting [7]) was -5%; in assay [5] (setting [8]), 98% (active); in assay [5] (at 50.0 µM), 98.5% (active); in assay [6] (setting [7]), -7%; in assay [6] (setting [8]), 98% (active); in assay [6] (at 50.0 µM), 97.8% (active).

Take `Cc1ccc(N=NC(C(=O)c2ccccc2)C(=O)c2ccccc2)cc1`: the growth inhibition in assay [1] (setting [7]) is 7%; in assay [1] (setting [8]) it was 94% (active); in assay [1] (at 50.0 µM) it was 93% (active); in assay [2] (setting [7]) it was -3%; in assay [2] (setting [8]), 97% (active); in assay [2] (at 50.0 µM) it was 93.3% (active). For the same compound, the growth inhibition is 14% in assay [3] (setting [7]); 92% (active) in assay [3] (setting [8]); 91.3% (active) in assay [3] (at 50.0 µM); 7% in assay [4] (setting [7]); 94% (active) in assay [4] (setting [8]); 87.9% (active) in assay [4] (at 50.0 µM). The growth inhibition in assay [5] (setting [7]) is -3%; in assay [5] (setting [8]), 95% (active); in assay [5] (at 50.0 µM), 93.1% (active); in assay [6] (setting [7]), -2%; in assay [6] (setting [8]), 95% (active); in assay [6] (at 50.0 µM), 92.5% (active).

Take `CN(C)c1cccc(F)c1C(=O)NC(=O)Nc1ccc(Cl)cc1`: the growth inhibition is 2% in assay [1] (setting [7]); 3% in assay [1] (setting [8]); 79.7% (active) in assay [1] (at 50.0 µM); 1% in assay [2] (setting [7]); 4% in assay [2] (setting [8]); 75.7% (active) in assay [2] (at 50.0 µM). Also, the growth inhibition in assay [3] (setting [7]) is 0%; in assay [3] (setting [8]) it was 7%; in assay [3] (at 50.0 µM) it was 85.9% (active); in assay [4] (setting [7]), 51%; in assay [4] (setting [8]), -2%; in assay [4] (at 50.0 µM) it was 72% (active). The growth inhibition in assay [5] (setting [7]) was 1%; in assay [5] (setting [8]), 11%; in assay [5] (at 50.0 µM) it was 83% (active); in assay [6] (setting [7]) it was 17%; in assay [6] (setting [8]) it was -2%; in assay [6] (at 50.0 µM) it was 91.5% (active).

For `COC(=O)Nc1nc2ccc(C(=O)c3ccccc3)cc2[nH]1`, the growth inhibition is 0% in assay [1] (setting [7]); -9% in assay [1] (setting [8]); 55% in assay [1] (at 50.0 µM); 3% in assay [2] (setting [7]); -7% in assay [2] (setting [8]); 46.9% in assay [2] (at 50.0 µM). In addition, the growth inhibition in assay [3] (setting [7]) was -1%; in assay [3] (setting [8]), -5%; in assay [3] (at 50.0 µM), 43.8%; in assay [4] (setting [7]), -1%; in assay [4] (setting [8]), -24%; in assay [4] (at 50.0 µM) it was 45%. In addition, the growth inhibition in assay [5] (setting [7]) is 10%; in assay [5] (setting [8]), 16%; in assay [5] (at 50.0 µM), 71.5% (active); in assay [6] (setting [7]), 1%; in assay [6] (setting [8]), 17%; in assay [6] (at 50.0 µM), 67.5%.

The values above are taken from PubChem BioAssay (NCI).
